Bioassay records: PubChem, National Center for Advancing Translational Sciences (NCATS)
VACV Venus inh: vaccinia inhibition (Venus reporter) | Vaccinia virus Venus reporter expression, fluorescence | Potency, µM (titrated, usually from 36.5 µM), most hits filed as inhibitors | 0.46% of 330,000 active | AID 720580; calls by dose curve; tested in A549 cells; note: nearly all actives have a fitted effect of over 30% in size
VACV mCherry inh: vaccinia inhibition (mCherry reporter) | Vaccinia virus mCherry reporter infection, fluorescence | 0.63% of 310,000 active | AID 720579 | Potency, µM (top dose mostly 36.5 µM), actives largely listed as inhibitors; calls by dose curve; tested in A549 cells; note: nearly all actives have a fitted effect of over 35% in size
FMDV antiviral: blocks foot and mouth disease virus. FMDV antiviral cell-based qHTS. Potency, µM (titrated, usually from 57.9 µM), usual class: inhibitors. 1.2% of 410,000 active. AID 1159524; calls by dose curve; tested in HEK293T cells; note: read-out not given here; nearly all actives have a fitted effect of over 45% in size
HCMV inh: human cytomegalovirus inhibition | HFF cells, HCMV-luciferase reporter, 72 h; stronger effect = lower value | activity change, negative = inhibition, % at 57.5 µM | 4.5% of 410,000 active | AID 1259415; in the data active = activity change below about -60%; inconclusive = no clear call, values can overlap the other calls; inactive = above about -39%
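Human foreskin fibroblasts infected with luciferase-reporter HCMV at MOI 1 PFU/cell, compounds at two doses. Luciferase measured 72 h post infection; normalized to buffer-only basal and Salinomycin (10uM) controls.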
HCV inhibitor: inhibitors of hepatitis C virus infection. Huh7.5.1 HCVcc-Cre infection, luciferase reporter, 44 h. Potency, µM (top dose mostly 41.8 µM), hits mostly inhibitors. 3.4% of 340,000 active. AID 651820; active = well fitted inhibition curve with a large enough effect; inconclusive = small, poorly fitted or top-dose-only effect, or another doubt; inactive = no such curve, though single readings can be large or run the other way
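Compounds are dispensed onto cells plated 4 h earlier at 1,000 per well, with HCVcc-Cre virus (about 0.5 moi) added next. Following 44 h of culture, luminescent signal is measured for 15 sec after 15 min with substrate at room temperature.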
Large screens that a line does not name were inactive. The list is not random: actives were taken first. Their share in the collection is about 7.3%.

COc1ccc(C(C)=O)cc1Cn1c(C)c(C(=O)NCc2ccc(C(C)C)cc2)sc1=O	none (no result: HCV inhibitor)
CCCn1c2ccccc2c2nnc(SCC(=O)Nc3ncccn3)nc21	VACV Venus inh 11.2µM (no result: VACV mCherry inh)
Cc1cc(C)cc(N(CCC(=O)O)S(=O)(=O)c2ccc(Cl)cc2)c1	HCMV inh -69
Cc1ccc(O)c(C(=O)c2cc(C#N)c3nc4ccccc4n3c2)c1	VACV mCherry inh inconclusive, FMDV antiviral inconclusive, HCV inhibitor 5µM
O=C(N[C@H]1CCC(=O)N(CCSc2ccc(Br)cc2)CC1)OCc1ccccc1	FMDV antiviral 31.6µM, HCV inhibitor inconclusive
COc1cc(NC(=O)COc2cc(O)c3c(c2)OC(C)(C)CC3=O)cc(OC)c1OC	VACV Venus inh inconclusive, VACV mCherry inh inconclusive, FMDV antiviral 4µM, HCV inhibitor 0.32µM
O=C(N/N=C/c1ccccc1OCc1ccccc1Cl)c1cccnc1	none
N#Cc1ccc(C(=O)Nc2ccc3c(c2)N(C2CCCC2)C(=O)c2ccccc2S3)cc1	none (no result: HCV inhibitor)
NC(=O)C12NC(Cc3ccccc31)c1ccccc12 (centres undefined)	none (no result: VACV Venus inh, VACV mCherry inh, FMDV antiviral, HCV inhibitor)
O=C(CN1C(=O)NC(Cc2c[nH]c3ccccc23)C1=O)Nc1cccc(S(=O)(=O)N2CCCCCC2)c1 (centres undefined)	VACV Venus inh inconclusive, VACV mCherry inh inconclusive, HCMV inh inconclusive, HCV inhibitor 10µM
O=C(NCc1ccccc1)C(c1ccc(F)cc1)N(C(=O)c1csnn1)C1CC1 (centres undefined)	none
O=C(NN=Cc1c(O)ccc2ccccc12)C1CC1	VACV Venus inh inconclusive, VACV mCherry inh inconclusive, HCV inhibitor inconclusive
Cc1cc(NC(=O)c2cc(-c3ccccc3)on2)no1	none (no result: VACV Venus inh, VACV mCherry inh)
O=C1CCC[C@@H]2[C@@H](Cc3ccccc3)[C@@H](Nc3ccccc3)C[C@@H]3CCN1[C@@H]32	none (no result: FMDV antiviral, HCMV inh, HCV inhibitor)
CC1(C)Cc2c(c(N3CCCC3)nc3sc4c(N5CCNCC5)ncnc4c23)CO1	HCV inhibitor 14µM (no result: VACV Venus inh, VACV mCherry inh, HCMV inh)
Cc1nc(NC2=NCN(CCCN3CCOCC3)CN2)nc2c(C)cccc12	HCV inhibitor 7.1µM (no result: HCMV inh)
Nc1cccc(NP(=O)(c2ccccc2)c2ccccc2)c1	none (no result: VACV Venus inh, VACV mCherry inh)
Cn1nc(-c2ccccn2)nc2c(=O)n(C)c(=O)nc1-2	FMDV antiviral 1.3µM, HCMV inh -101, HCV inhibitor 2µM (no result: VACV Venus inh, VACV mCherry inh)
COC(=O)c1ccc(CN2CCN(Cc3ccc(C(=O)OC)o3)CC2)o1	none (no result: VACV mCherry inh)
COc1ccc(-c2cc(C(F)(F)F)c3c(N)c(C(=O)NCCSC)sc3n2)cc1	none
O=C(CC1CCCCC1)N1CCCC(c2nc(-c3ccc(S(=O)(=O)N4CCCC4)cc3)no2)C1 (centres undefined)	HCMV inh -71, HCV inhibitor inconclusive (no result: FMDV antiviral)
C=CCSc1nc2ccccc2n1C(=O)/C=C/c1ccc(OC)c(OC)c1	FMDV antiviral inconclusive, HCMV inh -103, HCV inhibitor inconclusive (no result: VACV Venus inh, VACV mCherry inh)
S=C(NCc1ccccc1)N1CCn2cccc2C1c1cccnc1 (centres undefined)	HCMV inh -71.5
CCc1ccc(NC(=O)c2ccc(CNS(=O)(=O)c3ccc4c(c3)C(C)(C)C(=O)N4C)cc2)cc1	FMDV antiviral inconclusive, HCMV inh inconclusive (no result: HCV inhibitor)
COc1ccc(Nc2cc3c(cn2)cc(-c2cccc(C(F)(F)F)c2)n3C)cc1	none (no result: VACV Venus inh, VACV mCherry inh, FMDV antiviral, HCV inhibitor)
O=C(NCCC(=O)N1CCN(c2ccc(F)cc2)CC1)c1ccco1	none
Cc1ccc(/C=N/NC(=O)CSc2nnc(-c3ccccc3)n2-c2ccc(Cl)cc2)o1	HCMV inh -84, HCV inhibitor inconclusive
Cc1nn(Cc2ccccc2Cl)c(C)c1NC(=O)C1C2CCC(O2)C1C(=O)O (centres undefined)	none
CCC1CCCCN1CCCNC(=O)Cn1nc(-c2ccc(C)cc2)ccc1=O (centres undefined)	HCMV inh -71, HCV inhibitor inconclusive (no result: FMDV antiviral)
Cc1cc(NC(=O)c2ccc3c(c2)C(=O)N(C2CCCCC2)C3=O)no1	none (no result: VACV mCherry inh)
Cc1nc(N)sc1-c1csc(Nc2ccc(S(N)(=O)=O)cc2)n1	HCV inhibitor 10µM (no result: VACV Venus inh, VACV mCherry inh)
CC(C)COc1ccc(C(=O)Nc2sc3c(c2C(=O)O)CC(C)(C)OC3)cc1	VACV mCherry inh inconclusive, HCMV inh inconclusive, HCV inhibitor 10µM
O=C(c1cccc([N+](=O)[O-])c1)n1nc(-c2ccccc2)nc1NCc1ccccc1	none
CCN1CCN(CCOc2ccc(Cl)cc2)CC1	none
Cc1cc2nccc(-c3ccc(Cl)cc3Cl)n2n1	HCMV inh -70.2, HCV inhibitor inconclusive (no result: VACV Venus inh, VACV mCherry inh)
O=C(Nc1ccccc1SCC1CSc2nc3ccccc3c(=O)n21)c1ccccc1Cl (centres undefined)	HCMV inh inconclusive (no result: VACV mCherry inh)
COc1cc(NC(=O)NCc2ccco2)ccc1-c1ccc(NC(=O)NCc2ccco2)cc1OC	VACV mCherry inh inconclusive, HCMV inh -67, HCV inhibitor 11µM
COc1ccccc1CCc1nnc(CCC(=O)NC(C)Cc2ccsc2)o1 (centres undefined)	VACV Venus inh 1.8µM, VACV mCherry inh 1.1µM
Cc1ccc(Cl)cc1N1CCN(CCCNC(=O)C2COc3ccccc3C2)CC1 (centres undefined)	FMDV antiviral inconclusive (no result: HCV inhibitor)
CCCCNC(=O)CCCn1c(=O)c2ccccc2n(Cc2ccc(Cl)cc2)c1=O	FMDV antiviral inconclusive (no result: HCV inhibitor)
COc1cc(Br)cc(/C=N/NC(=O)Cc2ccccc2)c1O	VACV Venus inh inconclusive, VACV mCherry inh inconclusive, HCV inhibitor 12.6µM
COC(=O)C(C)Sc1nnc2cc(C)c3cc(C)cc(C)c3n12 (centres undefined)	none (no result: HCV inhibitor)
COc1nnc(-c2ccc(N3CCOCC3)c(NC(=O)C3CCCCC3)c2)c2ccccc12	FMDV antiviral inconclusive, HCMV inh inconclusive, HCV inhibitor inconclusive
CCc1nnc(NC(=O)C2CCN(c3ncnc4sc(C)c(C)c34)CC2)s1	FMDV antiviral inconclusive (no result: VACV Venus inh, VACV mCherry inh)
CCN(CC)S(=O)(=O)c1ccc(N/N=C/c2cc(OC)ccc2O)nc1	VACV Venus inh inconclusive, VACV mCherry inh 2µM, HCMV inh -103, HCV inhibitor 2.8µM
COCCNC(=O)/C(C#N)=C/c1cccc(/C=C(\C#N)C(=O)NCCOC)c1	FMDV antiviral 14µM, HCMV inh -68, HCV inhibitor 10µM
O=C(CCc1ccccc1)NC(c1cccs1)c1cc(Cl)c2cccnc2c1O (centres undefined)	VACV Venus inh inconclusive, VACV mCherry inh 8.91µM, HCMV inh -101.8, HCV inhibitor 1µM
Cn1ccc2c(-c3ccc(F)nc3)cc3c(c21)C1CCC3C1 (centres undefined)	HCMV inh inconclusive (no result: HCV inhibitor)
O=C(Nc1cccc(C(F)(F)F)c1)c1csc(-c2ccncc2)n1	FMDV antiviral 100µM, HCMV inh inconclusive
CCCCOc1ccc(C(=O)NCC(=O)NCC(c2cccs2)N2CCOCC2)cc1 (centres undefined)	HCMV inh active (no result: VACV Venus inh, VACV mCherry inh)
COC(=O)c1cc(NC(=S)NC(=O)c2ccccc2)ccc1N1CCOCC1	HCV inhibitor inconclusive (no result: VACV Venus inh, VACV mCherry inh)
COc1ccccc1-c1nccc(Nc2ccc(F)cc2)n1	none (no result: VACV Venus inh, VACV mCherry inh, HCMV inh, HCV inhibitor)
Cc1cc(NC(=O)CSc2nc(=O)cc(N)n2-c2ccc(Cl)cc2)no1	HCMV inh -64
C[C@H](CO)N1C[C@H](C)[C@@H](CN(C)S(=O)(=O)c2ccc3c(c2)OCCCO3)OCc2cn(nn2)CCCC1=O	none (no result: HCV inhibitor)
CCOc1cc(-c2nnc(SCC(=O)NCc3ccccc3)nc2-c2ccc(OC)c(OCC)c2)ccc1OC	VACV Venus inh inconclusive, VACV mCherry inh inconclusive, HCMV inh -75 (no result: HCV inhibitor)
